Laboratory results reported in article PMC9911399, “Two distinct binding modes provide the RNA-binding protein RbFox with extraordinary sequence specificity”.
Numbering of substitutions follows the chain as printed; changes in the protein carry UniProt numbers. Whole data set: some 16,000 sequences, median “ka relative to ugcaugu” near 0.0091, cut for the highest 2% near 0.032. The sample holds the highest values, similar sequences and a random draw of the others, so the mix is not that of the screen.

T1: RBFOX1 RRM (Homo sapiens, UniProt Q9NWB1 109-208)
T1 sequence: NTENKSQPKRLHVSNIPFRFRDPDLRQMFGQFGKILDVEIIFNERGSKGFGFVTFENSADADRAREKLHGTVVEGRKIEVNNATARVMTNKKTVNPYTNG

B1: UAACAUU (DNA:RNA)
RNA: GGGAGACCGGAAUUCAGAUUGUCCUAACAUUUUAAAUCCCGUCGUAGCCACCA
DNA 1: CAATCTGAATTCCGGTCTCCC
DNA 2: TGGTGGCTACGACGGGATT
B2: UACAGUC (DNA:RNA)
RNA: B1 RNA with A27C, C28A, A29G, U31C
DNA 1: CAATCTGAATTCCGGTCTCCC
DNA 2: TGGTGGCTACGACGGGATT
B3: AGCAGAA (DNA:RNA)
RNA: GGGAGACCGGAAUUCAGAUUGUCCAGCAGAAUUAAAUCCCGUCGUAGCCACCA
DNA 1: CAATCTGAATTCCGGTCTCCC
DNA 2: TGGTGGCTACGACGGGATT
B4: GCAUGGA (DNA:RNA)
RNA: B3 RNA with A25G, G26C, C27A, A28U, A30G
DNA 1: CAATCTGAATTCCGGTCTCCC
DNA 2: TGGTGGCTACGACGGGATT
B5: GGAUGGA (DNA:RNA)
RNA: B3 RNA with A25G, C27A, A28U, A30G
DNA 1: CAATCTGAATTCCGGTCTCCC
DNA 2: TGGTGGCTACGACGGGATT
B6: GCAUUCA (DNA:RNA)
RNA: B3 RNA with A25G, G26C, C27A, A28U, G29U, A30C
DNA 1: CAATCTGAATTCCGGTCTCCC
DNA 2: TGGTGGCTACGACGGGATT
B7: GGAUGAC (DNA:RNA)
RNA: B3 RNA with A25G, C27A, A28U, A31C
DNA 1: CAATCTGAATTCCGGTCTCCC
DNA 2: TGGTGGCTACGACGGGATT
B8: GCAUGAC (DNA:RNA)
RNA: B3 RNA with A25G, G26C, C27A, A28U, A31C
DNA 1: CAATCTGAATTCCGGTCTCCC
DNA 2: TGGTGGCTACGACGGGATT
B9: GUAUGAC (DNA:RNA)
RNA: B3 RNA with A25G, G26U, C27A, A28U, A31C
DNA 1: CAATCTGAATTCCGGTCTCCC
DNA 2: TGGTGGCTACGACGGGATT
B10: GGCAUAA (DNA:RNA)
RNA: B3 RNA with A25G, G29U
DNA 1: CAATCTGAATTCCGGTCTCCC
DNA 2: TGGTGGCTACGACGGGATT
B11: GCAUGAU (DNA:RNA)
RNA: B3 RNA with A25G, G26C, C27A, A28U, A31U
DNA 1: CAATCTGAATTCCGGTCTCCC
DNA 2: TGGTGGCTACGACGGGATT
B12: GUCAUGA (DNA:RNA)
RNA: B3 RNA with A25G, G26U, G29U, A30G
DNA 1: CAATCTGAATTCCGGTCTCCC
DNA 2: TGGTGGCTACGACGGGATT
B13: GCAUUUU (DNA:RNA)
RNA: B1 RNA with U25G, A26C, C28U, A29U
DNA 1: CAATCTGAATTCCGGTCTCCC
DNA 2: TGGTGGCTACGACGGGATT
B14: GGCAUGA (DNA:RNA)
RNA: B3 RNA with A25G, G29U, A30G
DNA 1: CAATCTGAATTCCGGTCTCCC
DNA 2: TGGTGGCTACGACGGGATT
B15: GCAUAAU (DNA:RNA)
RNA: B1 RNA with U25G, A26C, C28U, U30A
DNA 1: CAATCTGAATTCCGGTCTCCC
DNA 2: TGGTGGCTACGACGGGATT
B16: CCUUGGG (DNA:RNA)
RNA: B3 RNA with A25C, G26C, C27U, A28U, A30G, A31G
DNA 1: CAATCTGAATTCCGGTCTCCC
DNA 2: TGGTGGCTACGACGGGATT
B17: CGCCUAC (DNA:RNA)
RNA: B3 RNA with A25C, A28C, G29U, A31C
DNA 1: CAATCTGAATTCCGGTCTCCC
DNA 2: TGGTGGCTACGACGGGATT
B18: AUGAUGU (DNA:RNA)
RNA: B3 RNA with G26U, C27G, G29U, A30G, A31U
DNA 1: CAATCTGAATTCCGGTCTCCC
DNA 2: TGGTGGCTACGACGGGATT
B19: GCAUAGA (DNA:RNA)
RNA: B1 RNA with U25G, A26C, C28U, U30G, U31A
DNA 1: CAATCTGAATTCCGGTCTCCC
DNA 2: TGGTGGCTACGACGGGATT
B20: GGAUGAG (DNA:RNA)
RNA: B3 RNA with A25G, C27A, A28U, A31G
DNA 1: CAATCTGAATTCCGGTCTCCC
DNA 2: TGGTGGCTACGACGGGATT
B21: GCCAUGA (DNA:RNA)
RNA: B3 RNA with A25G, G26C, G29U, A30G
DNA 1: CAATCTGAATTCCGGTCTCCC
DNA 2: TGGTGGCTACGACGGGATT
B22: GCAUGUA (DNA:RNA)
RNA: B3 RNA with A25G, G26C, C27A, A28U, A30U
DNA 1: CAATCTGAATTCCGGTCTCCC
DNA 2: TGGTGGCTACGACGGGATT
B23: GCAUGAG (DNA:RNA)
RNA: B3 RNA with A25G, G26C, C27A, A28U, A31G
DNA 1: CAATCTGAATTCCGGTCTCCC
DNA 2: TGGTGGCTACGACGGGATT
B24: GCAUUGA (DNA:RNA)
RNA: B3 RNA with A25G, G26C, C27A, A28U, G29U, A30G
DNA 1: CAATCTGAATTCCGGTCTCCC
DNA 2: TGGTGGCTACGACGGGATT
B25: GCAUAUA (DNA:RNA)
RNA: B1 RNA with U25G, A26C, C28U, U31A
DNA 1: CAATCTGAATTCCGGTCTCCC
DNA 2: TGGTGGCTACGACGGGATT
B26: CGCAUGA (DNA:RNA)
RNA: B3 RNA with A25C, G29U, A30G
DNA 1: CAATCTGAATTCCGGTCTCCC
DNA 2: TGGTGGCTACGACGGGATT
B27: GUAUGUA (DNA:RNA)
RNA: B3 RNA with A25G, G26U, C27A, A28U, A30U
DNA 1: CAATCTGAATTCCGGTCTCCC
DNA 2: TGGTGGCTACGACGGGATT
B28: GUAUGAG (DNA:RNA)
RNA: B3 RNA with A25G, G26U, C27A, A28U, A31G
DNA 1: CAATCTGAATTCCGGTCTCCC
DNA 2: TGGTGGCTACGACGGGATT
B29: GCAUAAA (DNA:RNA)
RNA: B3 RNA with A25G, G26C, C27A, A28U, G29A
DNA 1: CAATCTGAATTCCGGTCTCCC
DNA 2: TGGTGGCTACGACGGGATT
B30: GCAUGAA (DNA:RNA)
RNA: B3 RNA with A25G, G26C, C27A, A28U
DNA 1: CAATCTGAATTCCGGTCTCCC
DNA 2: TGGTGGCTACGACGGGATT

Target: T1, RBFOX1 RRM
Test: EMSA; HiTS-Eq, 1 nM pool, 10 min; buffer printed only for the single-RNA assays: 10 mM Tris pH 7.5, 150 mM NaCl, 3.4 mM EDTA, 0.001% NP-40, 30 C
Conditions: tags: His6 N-terminal (pET28a); label: 5' 32P
How it was run: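 A pool of RNA with 7 randomized nucleotides, 5′-radiolabelled and with DNA-annealed flanks, was equilibrated at 1 nM for 10 min in 50 µL with purified RbFox RRM, wild type or mutant, across increasing protein concentrations. Free RNA was separated by 8% native PAGE, excised, reverse-transcribed, barcoded by PCR and sequenced. Relative association constants were obtained from read-count changes of each RNA species versus the control reaction and normalised to the cognate motif.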

| Binder | binding signal |
| --- | --- |
| B1 | 0.00574 KA relative to UGCAUGU |
| B2 | 0.00675 KA relative to UGCAUGU |
| B3 | 0.00732 KA relative to UGCAUGU |
| B4 | 0.0333 KA relative to UGCAUGU |
| B5 | 0.0107 KA relative to UGCAUGU |
| B6 | 0.00789 KA relative to UGCAUGU |
| B7 | 0.015 KA relative to UGCAUGU |
| B8 | 0.599 KA relative to UGCAUGU |
| B9 | 0.0127 KA relative to UGCAUGU |
| B10 | 0.00272 KA relative to UGCAUGU |
| B11 | 0.626 KA relative to UGCAUGU |
| B12 | 0.0126 KA relative to UGCAUGU |
| B13 | 0.0088 KA relative to UGCAUGU |
| B14 | 0.156 KA relative to UGCAUGU |
| B15 | 0.00163 KA relative to UGCAUGU |
| B16 | 0.00389 KA relative to UGCAUGU |
| B17 | 0.00556 KA relative to UGCAUGU |
| B18 | 0.0132 KA relative to UGCAUGU |
| B19 | 0.0137 KA relative to UGCAUGU |
| B20 | 0.0205 KA relative to UGCAUGU |
| B21 | 0.0124 KA relative to UGCAUGU |
| B22 | 0.473 KA relative to UGCAUGU |
| B23 | 0.684 KA relative to UGCAUGU |
| B24 | 0.0124 KA relative to UGCAUGU |
| B25 | 0.0014 KA relative to UGCAUGU |
| B26 | 0.67 KA relative to UGCAUGU |
| B27 | 0.0125 KA relative to UGCAUGU |
| B28 | 0.0141 KA relative to UGCAUGU |
| B29 | 0.00438 KA relative to UGCAUGU |
| B30 | 0.594 KA relative to UGCAUGU |
